# Screening data from PubChem.
# In the library only some 2.1% were active in any assay of this set; here they are far more common.
# CHT block = inhibitors of human choline transporter CHT; AID 488975; actives 0.86% (n = 310,000); Q9GZV3; CHT-expressing cells, membrane potential dye, choline response; active compounds read low; B-score at 10 µM;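 active means B-score over 3 SD under the library average, and starting fluorescence ratio not unusually high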;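 further: choline stimulus applied at its EC90 after an EC20 pre-addition; B-score computed on integrated fluorescence ratio after choline addition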
# CHT PAM = human CHT allosteric activation; Q9GZV3; CHT-expressing cells, membrane potential dye, choline EC20; active compounds read high; LV-AA mutant CHT in HEK293 cells; B-score at 10 µM; actives 0.49% (n = 310,000); AID 488977;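 active means initial fluorescence not abnormally high and integrated response B-score, plate-corrected, over 3 SD above library mean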
# EP2 mod = modulates human prostaglandin E2 receptor EP2 signaling; P43116; EP2-expressing cells, cAMP HTRF FRET, PGE2 co-stimulation; induction, % at 25 µM; actives 0.83% (n = 260,000); AID 940;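 active means compounds whose cAMP rise, as percent of the full-agonist control response, exceeds 60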;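 further: rat C6 glioma line stably carrying human EP2 under a CMV promoter; the protocol text gives 20 µM as final concentration; 100% = response of wells given 1 µM PGE2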
# Target sequence (P43116 whole entry, looked up): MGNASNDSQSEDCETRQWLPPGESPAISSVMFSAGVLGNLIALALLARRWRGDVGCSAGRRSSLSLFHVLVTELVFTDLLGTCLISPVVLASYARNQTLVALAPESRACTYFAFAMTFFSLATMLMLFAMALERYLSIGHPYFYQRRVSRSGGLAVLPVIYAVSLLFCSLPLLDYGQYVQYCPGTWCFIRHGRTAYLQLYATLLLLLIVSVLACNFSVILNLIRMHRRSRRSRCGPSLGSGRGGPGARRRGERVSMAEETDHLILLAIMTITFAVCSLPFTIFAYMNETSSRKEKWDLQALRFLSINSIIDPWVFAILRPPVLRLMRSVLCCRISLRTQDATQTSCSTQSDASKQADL
# EP2 antag = EP2 receptor (human) inhibition | P43116 | C6 glioma cells expressing human EP2, cAMP TR-FRET; cells stimulated with saturating PGE2 | inhibition, % at 25 µM | actives 0.52% (n = 260,000);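 active means percent inhibition above 40 after rounding to a whole number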;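 further: rat C6 glioma host cells with rolipram phosphodiesterase inhibitor present; the protocol text gives 20 µM as final concentration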
# The depositor's hits bear a star; i = inactive; . = not tested or not shown; + = active, no number.
SMILES,CHT block,CHT PAM,EP2 mod,EP2 antag
CCOCc1c(C(=O)NC2=Nc3ccccc3NC(CC)=C2C(=O)OCC)oc2ccccc12,i,i,38.8,11.3
CCCCc1nc2sc3c(=O)[nH]cnc3c2c2c1CCCC2,i,i,60.7*,10.0
C=CCn1c(=O)c(C(=O)NCC)c(O)c2ccccc21,.,.,69.7*,-0.6
CCCC(c1nnnn1C1CCCCC1)N1CCN(C2CCCC2)CC1 (configuration not stated),i,i,11.3,13.3
CCN1CCc2c(sc(NC(=S)NC(=O)c3ccc(Cl)cc3)c2C(N)=O)C1,i,i,-59.0,41.3*
Cc1ccc(C2(C(=O)N[C@H](Cn3nc(-c4cccs4)ccc3=O)C(C)C)CC2)cc1,.,.,75.6*,5.2
C=C(C)CSc1nc2sc3c(c2c(=O)n1-c1ccccc1)CCN(C)C3,i,i,.,.
COC(=O)c1ccccc1Nc1ccccc1,i,i,63.8*,9.2
O=C(CN1C(=O)N2CCN=C2c2ccccc21)NC1CCCC1,.,.,-30.2,12.4
Cc1cc2cccc(C)c2nc1SCC(=O)c1ccccc1,.,.,68.7*,23.9
Cc1cccc2cc(CN(CCN(C)C)C(=S)NCCCN(C)C)c(=O)[nH]c12,.,.,-37.7,17.4
COc1cccc(C(O)CN2CCC3(CC2)CC(O)c2ccc(OC)cc2O3)c1 (configuration not stated),.,.,-29.7,9.9
O=C1CCCC(O)=C1C(C#Cc1ccccc1)C1=C(O)CCCC1=O,i,i,-39.4,42.9*
C(=N\NC1=Nc2cccc3cccc1c23)/c1ccccc1,i,i,-10.2,6.0
CCOc1ccc(S(=O)(=O)N2CCc3ccccc3C2)cc1,i,i,-12.9,6.1
CCOc1ccc(NC(=O)CSc2nc(C)cc(C)c2C#N)cc1,.,.,-20.6,6.7
CCc1ccc2[nH]c(=O)c(CN(Cc3cccs3)C(CC)c3nnnn3C(C)(C)CC)cc2c1 (configuration not stated),.,.,60.8*,10.6
CCCC(c1nnnn1Cc1ccccc1)N(Cc1cc2cc(C)ccc2[nH]c1=O)C1CCCC1 (configuration not stated),.,.,24.1,12.6
CCCC(c1nnnn1C1CCCCC1)N(Cc1ccco1)Cc1cc2cc(CC)ccc2[nH]c1=O (configuration not stated),.,.,82.3*,8.1
COn1c(=O)c(-c2cccs2)[n+]([O-])c2ccccc21,i,i,29.2,11.9
COc1ccc(CSCC(=O)N/N=C/c2ccc(OCC(=O)NCc3ccco3)cc2)cc1,i,i,-34.2,26.5
O=C1CC(O)(C(F)F)Oc2ccc3ccccc3c21 (configuration not stated),i,i,-18.7,12.1
CC1=NOC(=O)/C1=C/c1ccc(-c2ccc(Cl)cc2)o1,i,i,-44.7,184.5*
COc1cc(/C=N/NC(=O)c2ccc(COc3ccccc3Cl)o2)cc(Br)c1O,i,i,-67.7,75.5*
O=S(=O)(Nc1cc(Cl)ccc1N1CCCCC1)c1cccs1,i,i,44.9,6.0
SMILES,CHT block,CHT PAM,EP2 mod,EP2 antag
Cc1ccc(S(=O)(=O)/N=C2/C=C(Sc3ncn[nH]3)C(=O)c3ccccc32)cc1,i,i,-69.7,125.9*
CC(C)Sc1nc2c(c(=O)[nH]c(=O)n2C)n1CCCc1ccccc1,.,.,71.4*,9.2
Cc1ccc(-c2ccc(C3C(C#N)=C(N)Oc4n[nH]c(C)c43)o2)cc1 (configuration not stated),i,i,-12.2,13.7
O=C1OC(c2ccc(O)c(-c3ccccc3)c2)(c2ccc(O)c(-c3ccccc3)c2)c2c(Cl)c(Cl)c(Cl)c(Cl)c21,.,.,3.9,46.9*
O=C1NC(=O)N(c2ccc(F)cc2)C(=O)/C1=C/c1ccco1,.,.,-120.2,53.3*
N#Cc1cn(Cc2ccccc2)c2ccccc12,i,i,63.0*,6.0
O=C(Nc1cccc(Cl)c1)N(Cc1cccs1)Cc1cc2cc3c(cc2[nH]c1=O)OCCO3,.,.,-0.4,11.9
CCC(C)(C)NC(=O)C(c1ccccc1)N(C(=O)c1sc(C)nc1C)c1ccncc1 (configuration not stated),.,.,16.9,8.9
CCCN(CCC)C(=O)c1ccc2c(=O)n(Cc3ccco3)c(=S)[nH]c2c1,i,i,13.7,7.3
CCCn1c2c(c(O)c(C(=O)NC)c1=O)CCCC2,i,i,31.7,13.1
CCN1/C(=C/C(C)=C/c2sc3ccccc3[n+]2CC)Sc2ccccc21,i,i,-255.4,+
COC(=O)CC[C@@H](C)[C@@H]1CC[C@@H]2[C@H]3CC[C@H]4C[C@@H](O)CC[C@]4(C)[C@@H]3CC[C@]21C,.,.,29.9,42.5*
